Measured values published in PubChem BioAssay AID1159580 (chemical genetic matrix, 2015).
Among all 5,500 compounds or so, about 2,000 (36%) were called active. Another 18% or so got no clear call; they are omitted. No stated cut-off is given here; in the data, active means normalized growth mostly below about 0.91 (no sharp cut-off); inconclusive means no clear call, values can overlap the other calls; inactive means mostly above about 0.92. The list shows a part of the results.

Experiment: chemical genetic growth profiling, strain panel (AID 1159580);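 further: tested at 20 µM; growth read once vehicle control cultures reached saturation at 30 °C; 1 = growth at the plate median or of vehicle wells; lower values mean less growth of the strain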
Settings: S. cerevisiae deletion strains, growth OD

Measured: normalized growth

C=C1CCC2[C@](C)(CO)[C@H](O)CC[C@@]2(C)[C@@H]1C/C=C1/C(=O)OC[C@H]1O (some centres undefined)
inactive: locus YAL013W, strain DEP1, hits give low values 1.01 | locus YAL021C, strain ccr4, hits give low values 0.993 | locus YAL026C, strain drs2, hits give low values 0.992 | locus YAL030W, strain snc1, hits give low values 0.996 | locus YBL061C, strain skt5, hits give low values 1 | locus YBR009C, strain hhf1, hits give low values 1.02 | locus YBR021W, strain FUR4, hits give low values 1 | locus YBR023C, strain chs3, hits give low values 0.999 | locus YBR171W, strain sec66, hits give low values 0.978 | locus YBR229C, strain ROT2, hits give low values 1.01 | locus YBR231C, strain swc5, hits give low values 0.996 | locus YBR279W, strain paf1, hits give low values 1 | locus YCL011C, strain gbp2, hits give low values 0.985 | locus YCL016C, strain dcc1, hits give low values 0.998 | locus YCL029C, strain bik1, hits give low values 1.03 | locus YCL069W, strain vba3, hits give low values 1.01 | locus YCR088W, strain abp1, hits give low values 1 | locus YDL005C, strain med2, hits give low values 0.961 | locus YDL035C, strain GPR1, hits give low values 1.02 | locus YDL040C, strain nat1, hits give low values 0.995 | locus YDL074C, strain BRE1, hits give low values 1.06 | locus YDL101C, strain DUN1, hits give low values 1.02 | locus YDL185W, strain tfp1, hits give low values 1.03 | locus YDL192W, strain arf1, hits give low values 1.02 | locus YDR001C, strain nth1, hits give low values 0.988 | locus YDR069C, strain doa4, hits give low values 0.992 | locus YDR101C, strain arx1, hits give low values 1.01 | locus YDR137W, strain rgp1, hits give low values 0.995 | locus YDR159W, strain sac3, hits give low values 1.04 | locus YDR162C, strain NBP2, hits give low values 1.04 | locus YDR195W, strain ref2 0.949 | locus YDR297W, strain sur2, hits give low values 1 | locus YDR318W, strain mcm21, hits give low values 1.05 | locus YDR334W, strain swr1, hits give low values 0.987 | locus YDR335W, strain msn5, hits give low values 0.986 | locus YDR388W, hits give low values 1.01 | locus YDR392W, strain spt3, hits give low values 0.998 | locus YDR502C, strain sam2, hits give low values 1.05 | locus YEL003W, strain gim4, hits give low values 0.995 | locus YEL037C, strain rad23, hits give low values 0.999 | locus YEL061C, strain CIN8 (second series), hits give low values 0.99 | locus YEL061C, strain CIN8, hits give low values 1.01 | locus YER015W, strain faa2, hits give low values 0.994 | locus YER016W, strain bim1, hits give low values 0.978 | locus YER110C, hits give low values 1.02 | locus YER111C, strain swi4, hits give low values 0.988 | locus YER155C, strain BEM2 (second series), hits give low values 0.995 | locus YER155C, strain BEM2, hits give low values 1.02 | locus YER167W, strain BCK2, hits give low values 1.01 | locus YFR010W, strain ubp6, hits give low values 1.02 | locus YGL078C, strain dbp3, hits give low values 1.03 | locus YGL086W, strain mad1, hits give low values 1.01 | locus YGL167C, strain pmr1, hits give low values 0.992 | locus YGL173C, strain kem1, hits give low values 1.01 | locus YGL227W, strain vid30, hits give low values 0.991 | locus YGL240W, strain doc1, hits give low values 0.999 | locus YGL248W, strain PDE1, hits give low values 1.03 | locus YGL253W, strain hxk2, hits give low values 0.971 | locus YGR078C, strain PAC10, hits give low values 1.03 | locus YGR135W, strain pre9, hits give low values 1.05 | locus YGR252W, strain gcn5, hits give low values 1.01 | locus YHR013C, strain ard1, hits give low values 0.983 | locus YHR027C, strain rpn1, hits give low values 0.976 | locus YHR079C, strain IRE1 (second series), hits give low values 1.03 | locus YHR094C, strain hxt1, hits give low values 1.02 | locus YHR129C, strain ARP1, hits give low values 1.01 | locus YHR142W, strain chs7, hits give low values 0.976 | locus YHR200W, strain rpn10, hits give low values 1.03 | locus YIL066C, strain RNR3, hits give low values 1.02 | locus YIL073C, strain SPO22, hits give low values 1.11 | locus YIL125W, strain kgd1, hits give low values 1.03 | locus YIR030C, strain dcg1, hits give low values 1.03 | locus YJL092W, strain hpr5, hits give low values 0.985 | locus YJL095W, strain BCK1 (second series), hits give low values 0.982 | locus YJL095W, strain BCK1, hits give low values 1.05 | locus YJL115W, strain asf1, hits give low values 0.955 | locus YJL129C, strain trk1, hits give low values 0.982 | locus YJL134W, strain LCB3, hits give low values 1.01 | locus YJL154C, strain vps35, hits give low values 0.984 | locus YJL164C, strain tpk1, hits give low values 1.01 | locus YJL166W, strain qcr8, hits give low values 0.987 | locus YJL168C, strain set2, hits give low values 1.02 | locus YJL187C, strain SWE1 (second series), hits give low values 1.02 | locus YJL187C, strain SWE1, hits give low values 0.996 | locus YJR043C, strain POL32, hits give low values 1.02 | locus YKL009W, strain mrt4, hits give low values 1.02 | locus YKL068W, hits give low values 1.02 | locus YKL085W, strain MDH1 (second series), hits give low values 1.03 | locus YKL085W, strain MDH1, hits give low values 1.03 | locus YKL160W, strain elf1, hits give low values 0.995 | locus YKL190W, strain CNB1, hits give low values 1.01 | locus YKR001C, strain vps1, hits give low values 1.07 | locus YKR026C, strain gcn3, hits give low values 0.999 | locus YKR091W, strain srl3, hits give low values 0.979 | locus YLL001W, strain dnm1, hits give low values 1.01 | locus YLL026W, hits give low values 0.993 | locus YLL041C, strain sdh2, hits give low values 1.02 | locus YLR027C, strain aat2, hits give low values 1 | locus YLR039C, strain RIC1, hits give low values 1.09 | locus YLR058C, strain SHM2, hits give low values 1.04 | locus YLR102C, strain apc9, hits give low values 1.02 | locus YLR221C, strain rsa3, hits give low values 1.04 | locus YLR258W, strain gsy2, hits give low values 1.01 | locus YLR262C, strain YPT6 (second series), hits give low values 0.975 | locus YLR268W, strain sec22, hits give low values 1.04 | locus YLR320W, strain mms22, hits give low values 1.04 | locus YLR330W, strain CHS5, hits give low values 1.02 | locus YLR342W, strain FKS1, hits give low values 1.02 | locus YLR357W, strain rsc2, hits give low values 0.979 | locus YLR370C, strain arc18, hits give low values 0.972 | locus YLR371W, strain rom2, hits give low values 1.02 | locus YLR384C, strain iki3, hits give low values 0.993 | locus YLR418C, strain cdc73, hits give low values 1.07 | locus YML016C, strain PPZ1, hits give low values 1.01 | locus YML032C, strain rad52, hits give low values 1.03 | locus YML120C, strain ndi1, hits give low values 1 | locus YML124C, strain tub3, hits give low values 1.03 | locus YMR058W, strain fet3, hits give low values 0.977 | locus YMR078C, strain ctf18, hits give low values 1.03 | locus YMR125W, strain sto1, hits give low values 0.98 | locus YMR129W, hits give low values 0.98 | locus YMR205C, strain PFK2, hits give low values 0.995 | locus YMR223W, strain ubp8, hits give low values 1.03 | locus YMR231W, strain pep5, hits give low values 0.997 | locus YMR307W, strain GAS1, hits give low values 0.967 | locus YNL067W, strain RPL9B, hits give low values 1.02 | locus YNL071W, strain lat1, hits give low values 1 | locus YNL209W, strain ssb2, hits give low values 0.987 | locus YNL233W, strain BNI4, hits give low values 1.02 | locus YNL248C, strain rpa49, hits give low values 0.979 | locus YNL250W, strain rad50, hits give low values 1.04 | locus YNL271C, strain bni1, hits give low values 1.03 | locus YNL298W, strain CLA4, hits give low values 1.03 | locus YNL307C, strain MCK1, hits give low values 1.04 | locus YNL322C, strain KRE1 (second series), hits give low values 0.977 | locus YNR049C, strain mso1, hits give low values 0.974 | locus YNR052C, strain pop2, hits give low values 1.03 | locus YOL006C, strain TOP1, hits give low values 1.07 | locus YOL012C, strain htz1 1.13 | locus YOL147C, strain pex11, hits give low values 1.04 | locus YOR001W, strain rrp6, hits give low values 1.01 | locus YOR061W, strain CKA2, hits give low values 1.02 | locus YOR069W, strain VPS5, hits give low values 1.01 | locus YOR070C, strain gyp1, hits give low values 1.01 | locus YOR080W, strain dia2, hits give low values 0.966 | locus YOR083W, strain WHI5, hits give low values 1 | locus YOR106W, strain vam3, hits give low values 0.986 | locus YOR136W, strain idh2, hits give low values 1.04 | locus YOR144C, strain elg1, hits give low values 1.03 | locus YOR184W, strain ser1, hits give low values 1.05 | locus YOR265W, strain rbl2, hits give low values 0.993 | locus YOR270C, strain vph1, hits give low values 1.02 | locus YOR290C, strain snf2, hits give low values 0.966 | locus YOR316C, strain cot1, hits give low values 1.03 | locus YPL051W, strain arl3, hits give low values 0.986 | locus YPL078C, strain atp4, hits give low values 0.982 | locus YPL106C, strain sse1, hits give low values 1 | locus YPL240C, strain hsp82, hits give low values 0.998 | locus YPL241C, strain CIN2, hits give low values 1.01 | locus YPR119W, strain clb2, hits give low values 1.02 | locus YPR141C, strain kar3, hits give low values 1.01 | locus YPR163C, strain tif3, hits give low values 1.04 | locus YPR167C, strain met16, hits give low values 1.03 | strain wtn01, hits give low values 1.02
